S-ASM inh – blocks human secretory acid sphingomyelinase; P17405; placental ASM, HMU-PC fluorogenic substrate, 60 min; 340,000 tested, 0.006% active; AID 504937; Potency, µM (top dose mostly 57.5 µM), inactives show at the highest dose activity change, negative = inhibition, most hits filed as inhibitors; note: potency is the fitted concentration of half-maximal effect
Target sequence (P17405 47-631 limits assumed): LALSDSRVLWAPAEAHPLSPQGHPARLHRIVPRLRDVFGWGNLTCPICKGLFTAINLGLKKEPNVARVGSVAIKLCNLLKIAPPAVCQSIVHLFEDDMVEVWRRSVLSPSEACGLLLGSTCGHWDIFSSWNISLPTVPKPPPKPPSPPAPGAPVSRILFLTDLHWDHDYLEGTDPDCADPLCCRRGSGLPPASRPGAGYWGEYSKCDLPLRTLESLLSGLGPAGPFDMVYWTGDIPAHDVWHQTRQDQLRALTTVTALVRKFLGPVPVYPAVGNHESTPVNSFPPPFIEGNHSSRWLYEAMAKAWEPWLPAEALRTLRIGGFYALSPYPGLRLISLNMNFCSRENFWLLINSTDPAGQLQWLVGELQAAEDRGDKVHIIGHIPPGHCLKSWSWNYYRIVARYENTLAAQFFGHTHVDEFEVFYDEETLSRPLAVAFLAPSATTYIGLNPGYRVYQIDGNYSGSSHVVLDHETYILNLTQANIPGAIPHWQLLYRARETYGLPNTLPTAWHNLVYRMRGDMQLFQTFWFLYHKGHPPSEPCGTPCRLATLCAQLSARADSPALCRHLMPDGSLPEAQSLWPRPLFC
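qHTS format. ASM enzyme prepared from human placenta hydrolyses the fluorogenic substrate HMU-PC0 (9 uM final) over 60 min at 37 °C after a 10 min compound preincubation.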
Giardia killer – kills Giardia lamblia; Giardia lamblia trophozoite viability; activity change, % at 7.66 µM, hits read low; 340,000 tested, 0.15% active; in the data active = activity change below about -80%; inconclusive = between about -30% and that limit;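 note: parasites exposed to compound for two days anaerobically before the ATP read; % is set by controls: 0 for no effect and ±100 for the full control effect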
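Compounds were tested on trophozoites seeded at 100 cells/well and held 48 hrs at 37 deg C anaerobically. An ATP-based luminescent kit measured the remaining live cells.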
KB-V1 MDR tox – kills drug-selected multidrug resistant KB-V1 cells; KB-V1 MDR cells viability, CellTiter-Glo, 72 h; Potency, µM (series often up to 46.1 µM), most hits filed as cytotoxic; 400,000 tested, 3.4% active; note: potency is the fitted concentration of half-maximal effect; % is set by controls: 0 for no effect and ±100 for the full control effect; nearly all actives have a fitted effect of over 60% in size
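KB-V1 MDR subline cells in DMEM (phenol-red free, 10% FBS) exposed to compounds in qHTS concentration series for 72 h at 37 degrees C. Viability read by CellTiter-Glo luminescence; concentration-effect curves fitted after normalization and correction.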
MCF10A rereplic – DNA re-replication induction in MCF 10a cells | MCF 10A DNA re-replication, Hoechst nuclear intensity, 48 h | Potency, µM (series often up to 46.1 µM), without a hit: at the top dose activity, positive = re-replication, actives largely listed as activators | 350,000 tested, 2.9% active; note: potency is the fitted concentration of half-maximal effect; % of control where 0% means no effect; nearly all actives have a fitted effect of over 50% in size
SW480 rereplic – induces DNA re-replication in SW480 colon adenocarcinoma cells | SW480 DNA re-replication, Hoechst DNA content imaging, 48 h | Potency, µM (highest dose often 46.1 µM), for inactives: top-dose re-replication activation, actives largely listed as activators | 340,000 tested, 1.8% active | AID 624297; note: potency is the fitted concentration of half-maximal effect; % of control where 0% means no effect; nearly all actives have a fitted effect of over 55% in size
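250 cells/well; 23 nL cpd via pin tool; 48 hr, 37 C, 5% CO2; Hoechst 40 min; imager read of total nuclear intensity, ex 405/em 500-530 nm.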
KB-3-1 cytotox – KB-3-1 parental cell cytotoxicity. KB-3-1 viability, CellTiter-Glo ATP luminescence, 72 h. Potency, µM (titrated, usually from 46.1 µM), hits mostly cytotoxic. 400,000 tested, 1.4% active; note: potency is the fitted concentration of half-maximal effect; % is set by controls: 0 for no effect and ±100 for the full control effect; nearly all actives have a fitted effect of over 60% in size
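Parental KB-3-1 adenocarcinoma cells in phenol-red-free DMEM with 10% FBS were pin-treated with compounds at several concentrations, incubated 72 h at 37 °C, and viability read by CellTiter-Glo luminescence; concentration-effect curves were fitted after normalization.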
* marks the source's active call; other numbers are inactive results. Sampled rows, rich in hits. Any-hit rate of the full collection: about 6.9%. Unless noted, calls come from the whole dose curve; as a rule, active = well fitted curve in the direction sought with a large enough effect; inconclusive = small, poorly fitted or top-dose-only effect, or another doubt; inactive = no such curve, though single readings can be large; an effect the other way counts as inactive or inconclusive.

Results for CN(C)c1ccc(NC(=O)c2ccc3c(c2)nnn3C)cc1 ?
S-ASM inh: -5.1%; Giardia killer: 1.2; KB-V1 MDR tox: inactive; MCF10A rereplic: inconclusive; SW480 rereplic: 16.4µM*; KB-3-1 cytotox: inactive

How did O=C(Nc1ccc2snnc2c1)Nc1cccc2ccccc12 do in these assays?
S-ASM inh: -25.3%; Giardia killer: 25.6; KB-V1 MDR tox: inconclusive; MCF10A rereplic: inconclusive; SW480 rereplic: -3.7%; KB-3-1 cytotox: 20.6µM*

Results for O=c1c2sc3ccccc3c2n(Cc2cccc(F)c2)c(=O)n1CCc1ccccc1 ?
KB-V1 MDR tox: inactive; KB-3-1 cytotox: inactive

Results for COc1cccc(N2CCN(S(=O)(=O)c3ccc4[nH]c5c(c4c3)CCCC5)CC2)c1 ?
KB-V1 MDR tox: inactive; KB-3-1 cytotox: inactive

How did COc1cc(Nc2nc3ccccc3n3nnnc23)cc(OC)c1OC do in these assays?
S-ASM inh: 23.5%; Giardia killer: -9.6; KB-V1 MDR tox: inactive; MCF10A rereplic: 29.1µM*; SW480 rereplic: -4.8%; KB-3-1 cytotox: inactive

How did O=C1C=C(Nc2ccc(Cl)cc2Cl)CC(c2ccco2)C1 (centres undefined) do in these assays?
S-ASM inh: 0.7%; Giardia killer: 12.5; KB-V1 MDR tox: 7.31µM*; MCF10A rereplic: inconclusive; SW480 rereplic: 16.4µM*; KB-3-1 cytotox: 6.51µM*

Results for N#Cc1nc(COc2ccccc2)oc1NCCN1CCOCC1 ?
S-ASM inh: 2.4%; Giardia killer: 12.9; KB-V1 MDR tox: inactive; MCF10A rereplic: 1.0%; SW480 rereplic: 7.4%; KB-3-1 cytotox: inactive

What do the screens show for `Oc1c(C(Nc2ccccn2)c2ccccc2)ccc2cccnc12` (centres undefined)?
KB-V1 MDR tox: inactive; KB-3-1 cytotox: inactive

What do the screens show for `Cc1cccc(N2CCN(C(=O)CCn3c(=S)[nH]c4cc5c(cc4c3=O)OCO5)CC2C)c1` (centres undefined)?
S-ASM inh: -21.2%; Giardia killer: -10.4; KB-V1 MDR tox: 10.3µM*; MCF10A rereplic: inconclusive; SW480 rereplic: 1.0%; KB-3-1 cytotox: inactive

Results for COc1cccc(S(=O)(=O)Nc2cccc(C(=O)N3CCCCCC3)c2)c1 ?
S-ASM inh: -3.4%; Giardia killer: -7.1; KB-V1 MDR tox: 14.6µM*; MCF10A rereplic: 10.3%; SW480 rereplic: -37.1%; KB-3-1 cytotox: inactive

How did Cn1nnnc1SCCCNCc1cc(Cl)ccc1OCc1ccccc1 do in these assays?
KB-V1 MDR tox: inconclusive; KB-3-1 cytotox: inactive

What do the screens show for `COc1cccc(CN(C)C(=O)c2ccccc2SCC(=O)N2CCCC2)c1`?
S-ASM inh: 2.8%; Giardia killer: -7.9; KB-V1 MDR tox: inconclusive; MCF10A rereplic: 3.2%; SW480 rereplic: -3.0%; KB-3-1 cytotox: inactive

What do the screens show for `Cc1ccc(NC(=O)CSc2nc3ccccc3nc2N2CCOCC2)c(C)c1`?
S-ASM inh: 19.9%; Giardia killer: -16.1; KB-V1 MDR tox: inactive; MCF10A rereplic: 33.7%; SW480 rereplic: 10.0%; KB-3-1 cytotox: inconclusive

Results for CN1CCN(C2Cc3ccc(F)cc3Sc3cc(F)c(Cl)cc32)CC1 (centres undefined) ?
S-ASM inh: -12.8%; Giardia killer: 13.0; KB-V1 MDR tox: inactive; MCF10A rereplic: inconclusive; SW480 rereplic: inconclusive; KB-3-1 cytotox: inconclusive

What do the screens show for `O=C(Nc1cccc2cccnc12)c1ccc(Br)cc1Br`?
S-ASM inh: -2.8%; Giardia killer: 13.2; KB-V1 MDR tox: inactive; MCF10A rereplic: -8.0%; SW480 rereplic: 1.6%; KB-3-1 cytotox: inactive

Results for CN(C)c1nc(OCCNC(=O)COc2ccccc2Cl)nc(N(C)C)n1 ?
S-ASM inh: 6.9%; Giardia killer: -1.2; KB-V1 MDR tox: 1.64µM*; MCF10A rereplic: inconclusive; SW480 rereplic: -0.8%; KB-3-1 cytotox: inactive

How did Cc1ccc(NS(=O)(=O)c2cc([N+](=O)[O-])ccc2NNC(=S)Nc2cc(C)ccc2C)c(C)c1 do in these assays?
S-ASM inh: inconclusive; Giardia killer: -11.2; KB-V1 MDR tox: 2.91µM*; MCF10A rereplic: inconclusive; SW480 rereplic: inconclusive; KB-3-1 cytotox: 20.6µM*

What do the screens show for `COc1cccc(C(NC(C)=O)c2ccc3cccnc3c2O)c1` (centres undefined)?
S-ASM inh: 0.4%; Giardia killer: -1.9; KB-V1 MDR tox: inactive; MCF10A rereplic: inconclusive; SW480 rereplic: 0.651µM*; KB-3-1 cytotox: 3.66µM*

Results for Cc1ccc2occ(-c3cc(-c4ccc(Cl)cc4)nc4c3COc3ccccc3-4)c(=O)c2c1 ?
KB-V1 MDR tox: inactive; KB-3-1 cytotox: inactive

What do the screens show for `CSc1nnc(-c2cccn(Cc3ccccc3)c2=O)o1`?
S-ASM inh: 449.5%; Giardia killer: -4.8; KB-V1 MDR tox: inactive; MCF10A rereplic: -1.0%; SW480 rereplic: 16.1%; KB-3-1 cytotox: inactive

How did COc1ccc(S(=O)(=O)N2CCOC23CCN(S(=O)(=O)c2ccc(Cl)cc2)CC3)cc1 do in these assays?
S-ASM inh: 1.0%; Giardia killer: -12.1; KB-V1 MDR tox: inactive; MCF10A rereplic: 14.3%; SW480 rereplic: 3.2%; KB-3-1 cytotox: inactive

Results for COC(=O)c1ccccc1NC1=C/C(=N\S(=O)(=O)c2ccc(C(=O)O)cc2)c2ccccc2C1=O ?
S-ASM inh: 15.7%; Giardia killer: 2.4; KB-V1 MDR tox: 18.4µM*; MCF10A rereplic: inconclusive; SW480 rereplic: 2.91µM*; KB-3-1 cytotox: inconclusive

What do the screens show for `CCSc1nnc(NC(=O)c2ccc(C)o2)s1`?
S-ASM inh: -2.0%; Giardia killer: -1.8; KB-V1 MDR tox: 18.4µM*; MCF10A rereplic: 1.5%; SW480 rereplic: -2.2%; KB-3-1 cytotox: inactive

What do the screens show for `CCOC(=O)c1cc(-c2ccc(C)cc2)n(CCC(=O)Nc2ccc(C(C)C)cc2)c1C`?
KB-V1 MDR tox: inconclusive; KB-3-1 cytotox: 18.4µM*

What do the screens show for `Clc1cc(Br)ccc1OCCn1ccnc1`?
S-ASM inh: -1.9%; Giardia killer: -6.8; KB-V1 MDR tox: inconclusive; MCF10A rereplic: -2.0%; SW480 rereplic: -8.2%; KB-3-1 cytotox: inactive

Results for CC1(C)CC2CC(C)(CN2S(=O)(=O)c2ccc(C(=O)Nc3ccc(S(=O)(=O)N4CCOCC4)cc3)cc2)C1 (centres undefined) ?
S-ASM inh: -3.8%; Giardia killer: -3.3; KB-V1 MDR tox: inconclusive; MCF10A rereplic: -3.5%; SW480 rereplic: -10.7%; KB-3-1 cytotox: inconclusive

Results for CCOc1ccc(-c2cn3c(n2)sc2cc(C(=O)NCCCN4CCCCC4)ccc23)cc1 ?
KB-V1 MDR tox: 20.6µM*; KB-3-1 cytotox: inconclusive

How did CC1=C(C(=O)Nc2cccnc2)C(c2ccccc2)n2nc(-c3ccc(O)cc3)nc2N1 (centres undefined) do in these assays?
KB-V1 MDR tox: inactive; KB-3-1 cytotox: inactive

Screening data: PubChem BioAssay, National Center for Advancing Translational Sciences (NCATS)
